# Assay outcomes from PubChem BioAssay.
# BAZ2B inh: inhibitors of human BAZ2B bromodomain | AlphaScreen BAZ2B-H3K14Ac peptide displacement | hit rate 4.4% among 360,000 | Potency, µM (titrated, usually from 114 µM), for inactives: top-dose activity change, negative = inhibition, most hits filed as inhibitors; also: % is scaled to controls: 0 for no effect and ±100 for the full control effect; nearly all actives have a fitted effect of over 60% in size
#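 AlphaScreen displacement: compounds (up to 110uM) incubated 30 min at room temperature with a preformed 50 nM BAZ2B/50 nM biotinylated H3K14Ac peptide complex in PBS pH 7.4 with Tween-20. Donor and acceptor beads at 10 ug/mL final added, 20 min light-protected before reading.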
# G9a block: blocks human histone lysine methyltransferase G9a | Q96KQ7 | G9a H3K9 monomethylation, AlphaScreen, 2 h | Potency, µM (highest dose often 102 µM), for the others: at the top dose activity, negative = inhibition, actives largely listed as inhibitors | hit rate 8.8% among 350,000; also: % is scaled to controls: 0 for no effect and ±100 for the full control effect; nearly all actives have a fitted effect of over 75% in size
# Target sequence (Q96KQ7 913-1193 limits assumed): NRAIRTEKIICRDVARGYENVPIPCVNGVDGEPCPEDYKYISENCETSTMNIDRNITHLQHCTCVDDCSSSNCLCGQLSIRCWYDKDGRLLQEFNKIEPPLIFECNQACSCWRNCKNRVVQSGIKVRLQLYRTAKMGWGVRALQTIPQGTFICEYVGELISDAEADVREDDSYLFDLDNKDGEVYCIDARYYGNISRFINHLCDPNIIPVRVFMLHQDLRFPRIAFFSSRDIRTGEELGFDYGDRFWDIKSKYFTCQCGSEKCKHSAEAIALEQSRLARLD
#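 AlphaScreen read-out: biotin-H3K9 peptide (500 nM) methylation by 20 nM enzyme with 20 uM SAM, 2 h at room temperature after 15 min compound preincubation; anti-monomethyl H3K9 antibody plus donor/acceptor beads, 10 min dark.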
# HP1b binding inh: inhibitors of HP1-beta chromodomain binding to methylated histone tails. AlphaScreen HP1-beta / biotin-H3K9me3 peptide binding. Potency, µM (doses to about 114 µM), for the others: top-dose activity change, negative = inhibition, hits mostly inhibitors. hit rate 0.56% among 390,000; also: nearly all actives have a fitted effect of over 70% in size
# Target sequence (P83916 whole entry, looked up): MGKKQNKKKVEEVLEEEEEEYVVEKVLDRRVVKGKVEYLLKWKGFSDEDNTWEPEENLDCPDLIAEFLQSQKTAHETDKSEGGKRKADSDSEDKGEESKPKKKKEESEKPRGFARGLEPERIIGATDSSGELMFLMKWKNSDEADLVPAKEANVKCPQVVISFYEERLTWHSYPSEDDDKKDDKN
#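 HP1-beta protein (50 nM final) preincubated 30 min at room temperature with biotinylated H3(1-18)K9me3 peptide (50 nM) in PBS pH 7.4, 0.01% Tween-20, then compound added for 30 min. AlphaScreen streptavidin donor/nickel chelate acceptor beads (10 ug/mL final), 30 min dark, luminescence read.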
# Sfp PPTase inh: inhibitors of Bacillus subtilis Sfp phosphopantetheinyl transferase | Q9F4F7 | Biochemical Sfp PPTase activity, qHTS | Potency, µM, for inactives: largest response in the series, negative = inhibition, actives largely listed as inhibitors | hit rate 3.5% among 310,000;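 also: the enzyme is Sfp with the accession as filed and its product quenches rhodamine fluorescence; 0% = enzyme reaction without inhibitor and -100% = no enzyme wells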
#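 After 15 min at room temperature with compound, 15 nM Sfp received 5 uM rhodamine-CoA plus 12.5 uM BHQ-2-ybbR (50 mM Hepes pH 7.6, 10 mM MgCl2). Rate came from the fluorescence difference over 30 min, ex 525/em 598 nm.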
# JMJD2A Tudor: JMJD2A Tudor domain (human) inhibition; O75164; AID 504339; Potency, µM (top dose mostly 114 µM), for the others: top-dose activity change, negative = inhibition, usual class: inhibitors; AlphaScreen JMJD2A-Tudor / H3K4me3 peptide binding; hit rate 4.4% among 390,000; also: % is scaled to controls: 0 for no effect and ±100 for the full control effect; nearly all actives have a fitted effect of over 50% in size
# L3MBTL1 inh: inhibitors of human L3MBTL1. AlphaScreen L3MBTL1–H3K9me1 peptide binding. Q9Y468. AID 485360. Potency, µM (doses to about 57.1 µM), for the others: at the top dose activity, negative = inhibition, hits mostly inhibitors. hit rate 0.66% among 230,000; also: % is scaled to controls: 0 for no effect and ±100 for the full control effect; nearly all actives have a fitted effect of over 60% in size
#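 Displacement of a biotinylated histone H3(1-15) peptide monomethylated at Lys9 (75 nM) from L3MBTL1 (50 nM) was measured by AlphaScreen after a 30 min room-temperature compound incubation; cefsulodin titration served as intraplate control.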
# * marks the source's active call; other numbers are inactive results; ? = inconclusive; . = not tested or not shown; ! = not confirmed by another sample; [ ] = another dose, or the depositor's remark. Hits are enriched below; roughly 12% of the tested compounds scored in any of these assays. Calls follow the shape of the dose curve; as a rule, active = well fitted curve in the direction sought with a large enough effect; inconclusive = small, poorly fitted or top-dose-only effect, or another doubt; inactive = no such curve, though single readings can be large; an effect the other way counts as inactive or inconclusive. Potency is read from the fitted curve at half-maximal effect.
SMILES,BAZ2B inh,G9a block,HP1b binding inh,Sfp PPTase inh,JMJD2A Tudor,L3MBTL1 inh
CCOC(=O)c1scc(-c2ccccc2)c1S(=O)(=O)Nc1ccc(N(C)C)cc1,20µM*,4.5µM*,?,.,14µM*,.
CCOc1ccc(C(=O)NC2CCN(C(=S)NCc3ccco3)CC2)cc1,-6%,?,42%,7.1µM*,-12%,-3%
Cc1ccc2c(c1)c1c(c(=O)n(Cc3ccccc3)c(=O)n1CC(=O)Nc1ccccc1F)n2C,-4%,-8%[59 µM],-4%,.,-15%,.
Cc1cccc(C(=O)OCC(=O)c2ccc3c(c2)NC(=O)CO3)c1,.,.,32%,.,-1%,-2%
O=C/C(=C\Nc1ccc(Cl)cn1)c1nc2ccccc2o1,-9%,?,7%,?,13µM*,-3%
O=C(Nc1nnc(SCc2cccnc2)s1)C1CC(=O)N(c2ccc(F)cc2)C1 (centres undefined),-24%,40µM*,22%,-21%,-23%,.
COc1ccc(CCNC(=O)C(C)n2nc(C)c3sc4ccccc4c3c2=O)cc1OC (centres undefined),1%,-31%[59 µM],33%,.,-1%,.
OCCNCCCOc1ccc(Cl)cc1Br,-1%,-1%[59 µM],22%,13%,-14%,5%
COc1ccc(Cl)cc1NC(=O)CN(C)C(=O)Cc1ccc2c(c1)CCC2,-14%,.,34%,-5%,-10%,.
CCCOc1ccccc1NC(=O)/C=C/C(N)=O,9%,35µM*,15%,-25%,-5%,.
CCCn1c2ccccc2c2cnn(CC(=O)NCc3ccc(OC)cc3)c(=O)c21,0%,2%[59 µM],8%,.,-19%,.
Cc1cccc(C)c1-n1cccc1/C=C1\SC(=S)N(c2cccc(C(=O)O)c2)C1=O,50µM*,?,?,40µM*,?,.
COc1ccc(-c2nn(-c3ccccc3)cc2C(=O)O)cc1,41%,?,16%,-5%,-19%,34%
CCC(C)N1CCN(C(=O)c2cc(OC)cc(OC)c2)CC1 (centres undefined),79µM*,.,?,-22%,20µM*,-1%
CCC[n+]1c(C)sc2c3c(ccc21)CCCC3,-23%,50µM*,40µM*,-4%,45µM*,-5%
CCOC(=O)c1ccc(-n2c(CN3CCOCC3)nc3ccc([N+](=O)[O-])cc3c2=O)cc1,-18%,45µM*,43%,-28%,-18%,.
O=C(N/C(=C/c1cccc(Br)c1)c1nc(=S)[nH][nH]1)c1ccccc1,?,?,?,-5%,?,?
CC1CCC(O)C/C1=C\C=C1/CCCC2(C)C1CCC2C(C)/C=C/C(C)C(C)C (centres undefined),.,4%[12.7 µM],.,18%,.,.
CC(C)OCCCNC(=O)CCCn1c(SCC(=O)c2ccc(Br)cc2)nc2c(sc3ccccc32)c1=O,-12%,9%[59 µM],16%,.,-10%,.
CCSc1oc(-c2ccc(F)cc2)nc1S(=O)(=O)c1ccc(C)cc1,3%,18µM*,78%,.,8%,.
CCOc1ccc(S(=O)(=O)Nc2ccccc2C(=O)N2CCCC2)cc1,-36%,8%,37%,9%,11%,-5%
Cc1[nH]n(-c2ccccc2)c(=O)c1C(c1cccc([N+](=O)[O-])c1)c1c(C)[nH]n(-c2ccccc2)c1=O,28µM*,35µM*,-28%,-12%,?,-27%
C#CCOCCOCCOCCNc1nc(N2CCN(C(=O)[C@H](CCCCN)n3cc(C(N)CO)nn3)CC2)nc(N2CCN(C(=O)[C@H](CCC(=O)O)n3cc(C(N)CC(C)C)nn3)CC2)n1 (some centres undefined),20µM*,?,.,?,.,.
O=S(=O)(Nc1nc2ccc(S(=O)(=O)N3CCCC3)cc2s1)c1ccc(F)cc1,?,40µM*,-9%,-14%,-28%,.
CCOc1ccc(/C=C2\SC(N3CCCCC3)=NC2=O)cc1,6%,18%,18%,-4%,-11%,.
Cc1ccc(Cl)cc1-c1ccc(C=Nc2ccc(N3CCOCC3)cc2)o1,28µM*,?,?,?,35µM*,?
